In PubChem BioAssay (NCATS):
Records with an inconclusive call do not appear. Where a call stands in place of a potency, no number is given. Calls of active or inactive are those of the source. The call rests on the fitted dose curve; in most records, active means well fitted inhibition curve with a large enough effect; inconclusive means small, poorly fitted or top-dose-only effect; inactive means flat fitted curve, though single readings scatter.

Biological target: Calcium and integrin-binding protein 1 (Homo sapiens) (UniProt Q99828)
Assay: Primary qHTS for Identification of Calcium Integrin Binding Protein 1 (CIB1) Competitor (AID 1508620);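 further: GST tagged CIB1 binding a fluorescein labelled alphaIIb integrin peptide tracer; top concentration of the series differs between compounds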
Conditions: CIB1-GST / FITC-alphaIIb peptide fluorescence polarization; series mostly up to 114 µM
Outline: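 CIB1-GST (1 uM final) and compound incubated 15 min at room temperature before adding FITC-alphaIIb peptide tracer (100 nM final). Competition for binding read by fluorescence polarization (ex 480, em 540) after another 15 min at room temperature.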

Calcium and integrin-binding protein 1 (Homo sapiens), sequence (Q99828 whole entry, looked up): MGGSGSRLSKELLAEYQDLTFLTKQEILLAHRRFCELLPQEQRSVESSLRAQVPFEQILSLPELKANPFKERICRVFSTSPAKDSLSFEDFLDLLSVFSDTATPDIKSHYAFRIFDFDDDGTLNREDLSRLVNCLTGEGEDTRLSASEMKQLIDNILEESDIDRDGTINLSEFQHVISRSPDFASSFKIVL

SMILES | Potency
COc1ccc(-c2ccc3c(N4CCOCC4C)nc(N4CCOCC4C)nc3n2)cc1CO (stereo not given) | inactive
COc1ccc2[nH]c(=O)c3c(c2c1)OC(C)(C)C=C3 | inactive
CC(=O)O[C@@H]1C2=C(O)C(=O)[C@](C)(OC(C)=O)C(=O)C2=CO[C@@]12O[C@@H](C)CC[C@H]2OC(C)=O | inactive
C=C1C(=O)O[C@@H]2[C@H]1CC[C@H](C)C(CCC(=O)O)C2(C)O (stereo not given in full) | inactive
Cc1cc(C)c2c(c1)C(N(Cc1cc(C(F)(F)F)cc(C(F)(F)F)c1)c1nnn(C)n1)CCCN2CC1CCC(C(=O)O)CC1 (stereo not given) | inactive
CCN1CCN(Cc2ccc(NC(=O)c3ccc(C)c(Oc4ccnc5[nH]ccc45)c3)cc2C(F)(F)F)CC1 | inactive
NC(=O)CCCSc1nc(N)nc(-c2c(Cl)cc3c4c(cccc24)COC3)n1 | inactive
C=C1CC2OC(=O)C(COC)C2C(OC(=O)/C(C)=C\C)CC2(C)OC1=CC2=O (stereo not given) | inactive
CC1CCC(=O)CC(SCC(O)C(=O)O)CCC(=O)O1 (stereo not given) | inactive
COC1C=C(C)C(O)(CO)C2(C)CCCC(C)(C)C12 (stereo not given) | inactive
O=C1COC2(CCN(S(=O)(=O)c3ccc(-c4ccc5cccnc5c4)cc3)CC2)CN1C1CC1 | inactive
CC(=O)Nc1cccc(-c2csc(Nc3cc(C)ccn3)n2)c1 | inactive
CNC(=O)c1cc(Oc2ccc(NC(=O)c3cccc(C(F)(F)F)c3)cc2)ccn1 | inactive
CCC(CC)(NC(=O)C(C)C)C(=O)N[C@@H](CCCN=C(N)N)C(=O)NC1(C(=O)NC(c2ccc(F)cc2)c2ccc(F)cc2)CCCC1 | inactive
CCc1ccccc1OC[C@@H](O)CN[C@H]1CCCc2ccccc21 | inactive
